Consider 177 sequences from paper PMC6212790, “How bacterial xenogeneic silencer rok distinguishes foreign from self DNA in its resident genome”.

The full ranking holds about 33,000 sequences; the median of “e-score” is about -0.037, and the highest 2% start at about 0.34. The sample as a whole holds a higher share of the highest values than the screen did.

This assay addresses T1, GST-Rok (full length) (Bacillus subtilis subsp. subtilis str. …, UniProt O34857 1-191).
T1 sequence: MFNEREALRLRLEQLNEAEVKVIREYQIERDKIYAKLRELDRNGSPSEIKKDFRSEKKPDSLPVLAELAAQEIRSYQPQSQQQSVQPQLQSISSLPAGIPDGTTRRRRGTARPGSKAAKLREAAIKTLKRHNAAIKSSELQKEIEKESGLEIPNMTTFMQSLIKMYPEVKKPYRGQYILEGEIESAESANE
The assay can be described thus: protein binding microarray; Rok is a gene silencer of Bacillus subtilis; high values mean tight binding. Particulars: protein: recombinant; tags: GST (pTH5325, pDEST15-Magic modified); dsDNA, one strand shown. The method in brief: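 Each has a 25-mer constant primer and a 35-mer variable part from a de Bruijn sequence of order 10, covering every non-palindromic 8-mer at least 32 times (palindromic 16). Preference for each 8-mer is given as a rank-based, unitless enrichment score (E-score). Its range runs from 0.5 (most favored) to −0.5 (most disfavored).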
Turning to TTTAGAAA, the binding signal is 0.183 E-score.
On to ACTACTAA, for which the binding signal came to 0.386 E-score.
The same measure for CATATACC: 0.259 E-score.
As for CGCCATTC, the binding signal stood at -0.0796 E-score.
On to CTAATTAC, for which the binding signal worked out at 0.329 E-score.
The same measure for AGCAGAGA: -0.129 E-score; for CGCATTCC: -0.192 E-score; for ACACTACG: -0.0357 E-score.
The same measure for ATTTTGAA: 0.162 E-score.
For AGGATTCA, the binding signal stood at -0.117 E-score.
For the sequence CGTTCTGA, the binding signal is -0.0208 E-score.
On to ATAAATAT, for which the binding signal came to 0.339 E-score.
For ACTATTAC, the binding signal is 0.407 E-score.
As to TCCTATCA, the binding signal was 0.123 E-score.
In the case of AGTATCTA, the binding signal came to 0.343 E-score.
With ATTTATAC, the binding signal turned out to be 0.356 E-score.
On to CGATATTC, for which the binding signal is 0.194 E-score.
For CTAATCTA, the binding signal amounted to 0.362 E-score.
In the case of GTAACTCA, the binding signal stood at 0.22 E-score.
On to TCCACAAA, for which the binding signal was 0.0863 E-score.
For CATTCTAA, the binding signal amounted to 0.0993 E-score.
GGAAACAA: the binding signal is 0.207 E-score.
Regarding GCATATAC, the binding signal is 0.268 E-score.
On to CATTCTTC, for which the binding signal amounted to 0.0507 E-score.
Turning to GACAAACA, the binding signal turned out to be 0.0661 E-score.
The same measure for GTATAAGA: 0.199 E-score; for ATAGAAGC: 0.307 E-score; for AGATTTCA: 0.0391 E-score.
ATAGAATC: the binding signal is 0.254 E-score.
On to AGCGTACT, for which the binding signal is 0.0975 E-score.
Take ACGAAACC: the binding signal is -0.0947 E-score.
In the case of GCATTAAC, the binding signal is 0.0561 E-score.
AAATTAAA: the binding signal was 0.166 E-score.
To ATAGAGAT belongs 0.0483 E-score; to CCAAATGG, -0.148 E-score.
As to AACCAGCT, the binding signal is -0.112 E-score.
Regarding AGGTTCAT, the binding signal was determined as -0.0409 E-score.
On to GCATTAGA, for which the binding signal was 0.129 E-score.
To ATTCGAAG belongs 0.09 E-score; to CGCGGTTA, -0.0283 E-score.
In the case of CCGTTTTA, the binding signal is 0.0815 E-score.
To ACATATAA belongs 0.329 E-score; to ATCGATAC, 0.213 E-score; to CGAACGTA, 0.0863 E-score.
For the sequence GGCTAGAA, the binding signal stood at -0.0986 E-score.
Take AAAACTAC: the binding signal came to 0.453 E-score.
For GGCATTAA, the binding signal worked out at -0.00985 E-score.
With ACGGTAGG, the binding signal was found to be 0.137 E-score.
As for ATGCGAGA, the binding signal was determined as 0.00939 E-score.
Consider AGTACTCA, for which the binding signal is 0.0122 E-score.
AGCACTAA: the binding signal amounted to -0.126 E-score.
Turning to GTAAATTA, the binding signal was found to be 0.383 E-score.
Regarding CCTAGCTA, the binding signal is 0.107 E-score.
The same measure for TGTATACA: 0.351 E-score; for TATCTAGA: 0.213 E-score.
For the sequence CGACTATA, the binding signal is 0.151 E-score.
In the case of ACTACTTC, the binding signal is 0.193 E-score.
TGATGTAA: the binding signal came out at 0.134 E-score.
The same measure for GAGCCCAA: -0.192 E-score.
The same measure for ATTATATA: 0.468 E-score.
ACTACAAG: the binding signal is 0.22 E-score.
GAAGTCCC: the binding signal is -0.124 E-score.
ATGCAAAA: the binding signal was 0.086 E-score.
For the sequence AGCGTCTA, the binding signal turned out to be 0.0457 E-score.
In the case of GGATACTA, the binding signal came out at 0.211 E-score.
As to ACACGTGC, the binding signal is -0.0468 E-score.
In the case of ACTATCAA, the binding signal was 0.337 E-score.
Regarding CAGTGGAA, the binding signal amounted to 0.0127 E-score.
GATACTAA: the binding signal was 0.307 E-score.
Consider AGTAGGAA, for which the binding signal was 0.231 E-score.
The same measure for TTATATAA: 0.399 E-score; for AAGTTACA: 0.18 E-score.
To AATAGCTA belongs 0.358 E-score.
With AAATATTT, the binding signal was 0.337 E-score.
Take GGTAGTCA: the binding signal was determined as 0.125 E-score.
Regarding TATTAATA, the binding signal was determined as 0.368 E-score.
On to AATCTATA, for which the binding signal amounted to 0.384 E-score.
Turning to CACTATAA, the binding signal is 0.303 E-score.
GGTAGCAA: the binding signal is 0.241 E-score.
For the sequence CTGTAGAC, the binding signal is 0.117 E-score.
The same measure for GCCAAGTA: 0.107 E-score.
The same measure for GCCGATGA: -0.108 E-score; for CCGACCAA: -0.12 E-score.
In the case of CGGTGAAC, the binding signal amounted to 0.00962 E-score.
The same measure for ATACTATG: 0.271 E-score; for CTATACAC: 0.216 E-score.
With ATACGATA, the binding signal was 0.366 E-score.
Consider GAATAGTA, for which the binding signal is 0.285 E-score.
For AATAATAA, the binding signal came to 0.364 E-score.
ACCTTCTC: the binding signal was -0.145 E-score.
As to TATACACA, the binding signal was 0.2 E-score.
The same measure for ATTATATG: 0.269 E-score; for CGATATAC: 0.239 E-score.
As for ACCCTCGC, the binding signal is -0.0467 E-score.
Turning to ACAAGACG, the binding signal was found to be -0.0878 E-score.
CTACATAG: the binding signal came out at 0.153 E-score.
ATAGGTAG: the binding signal was 0.41 E-score.
Take CCGCACCA: the binding signal was found to be -0.082 E-score.
As to CAATAGAC, the binding signal is 0.089 E-score.
With GCTTAGAA, the binding signal is -0.0146 E-score.
The same measure for GAATGGCC: -0.15 E-score; for ACTTATAA: 0.28 E-score.
For the sequence ATAAACTC, the binding signal came to 0.15 E-score.
For CGTTCCAC, the binding signal is -0.021 E-score.
As to TGATAGAA, the binding signal is 0.388 E-score.
Turning to AAACTATC, the binding signal was 0.412 E-score.
CATATAGG: the binding signal was 0.175 E-score.
Regarding TAATAGCA, the binding signal amounted to 0.257 E-score.
Take GTGGTAGA: the binding signal turned out to be 0.435 E-score.
The same measure for ACAGTAAC: 0.293 E-score; for AAATTTAG: 0.163 E-score; for GATAATTA: 0.223 E-score.
The same measure for CTAGTATA: 0.409 E-score.
Turning to CTACCTAG, the binding signal came out at 0.235 E-score.
AAATATCA: the binding signal was found to be 0.271 E-score.
As for ACTGGCCG, the binding signal was 0.00991 E-score.
With CCAATCTA, the binding signal was 0.283 E-score.
As for AATCTAAC, the binding signal is 0.189 E-score.
To GAATATTA belongs 0.0406 E-score; to CTATATAC, 0.341 E-score; to CTAGAGAA, 0.193 E-score.
The same measure for GATTTACC: 0.275 E-score.
As for AACTAGTG, the binding signal came to 0.39 E-score.
On to ACAAGCCT, for which the binding signal was -0.083 E-score.
In the case of AGGCTTCG, the binding signal is -0.0947 E-score.
With ACAAATTA, the binding signal was determined as 0.338 E-score.
As for GTATTATA, the binding signal came to 0.35 E-score.
Turning to GATGGACC, the binding signal is -0.171 E-score.
For AAATGTAG, the binding signal came out at 0.297 E-score.
Turning to GTCTGGCA, the binding signal worked out at -0.182 E-score.
As for TAGTAATA, the binding signal was 0.408 E-score.
To CAGTAACG belongs 0.112 E-score; to ACGGCTTA, -0.0338 E-score.
With CTATAGTC, the binding signal was found to be 0.096 E-score.
Take ATAACCAA: the binding signal amounted to 0.276 E-score.
Take ACTATAAA: the binding signal was found to be 0.341 E-score.
On to GATATCAA, for which the binding signal was determined as 0.208 E-score.
For CCAATGGG, the binding signal was -0.118 E-score.
The same measure for TATATATA: 0.477 E-score; for AAGGCGGT: -0.0994 E-score; for CCGACTAA: 0.0388 E-score.
On to GGCTGTAC, for which the binding signal stood at -0.102 E-score.
Regarding CTAAGCAG, the binding signal is -0.152 E-score.
Consider ATAAAGAA, for which the binding signal came out at -0.0956 E-score.
With GCAGTAGA, the binding signal was 0.342 E-score.
For the sequence CTACTGAA, the binding signal was 0.0898 E-score.
Turning to CAATCTAA, the binding signal was 0.172 E-score.
Regarding AACCTCAT, the binding signal is -0.155 E-score.
On to ATAGGTAA, for which the binding signal is 0.223 E-score.
For AACTAGCT, the binding signal amounted to 0.317 E-score.
AAATCTAA: the binding signal stood at 0.157 E-score.
In the case of TAGTACGA, the binding signal amounted to 0.359 E-score.
Take CGTACAAC: the binding signal was 0.103 E-score.
On to AGATGCAA, for which the binding signal came to -0.00215 E-score.
AAATACTA: the binding signal came out at 0.454 E-score.
Turning to AGCCCAAC, the binding signal is -0.175 E-score.
As for AATGGGTA, the binding signal is 0.289 E-score.
The same measure for AATTTTCG: 0.139 E-score; for TAAATACA: 0.333 E-score; for GAATTACC: 0.216 E-score.
Regarding GGTCGCAA, the binding signal came out at 0.0661 E-score.
The same measure for TACTACGA: 0.275 E-score; for GACGATGA: -0.103 E-score; for ATACACAT: 0.303 E-score.
Consider TAAGAGCA, for which the binding signal stood at -0.127 E-score.
Consider ATACTACG, for which the binding signal amounted to 0.339 E-score.
The same measure for GATACATC: 0.186 E-score; for GTCAGTAA: 0.00175 E-score; for AGAACTAA: 0.254 E-score.
As to GAGCGAGA, the binding signal worked out at -0.17 E-score.
To CTATTGTC belongs -0.0651 E-score; to CTAGAAAA, 0.291 E-score; to ACATCAAG, 0.00272 E-score.
As to GGATATAC, the binding signal is 0.317 E-score.
For AAGCCAGC, the binding signal was determined as -0.00201 E-score.
In the case of AGGTATGC, the binding signal worked out at 0.154 E-score.
To GTAAAGAA belongs 0.0756 E-score.
